# From PubChem BioAssay (NCI)
# About 83,000 compounds went through this panel and 20% of them were active in at least one assay; those are over-represented in the sample as a whole.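 In brief: 96-well plates, 48 h treatment, single concentration, percent growth endpoint.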 Values without a mark were called inactive. Active and inactive are the calls of the source. The calls were made as follows: active = growth percent below 10; inactive = the rest.
# Columns and labels:
# Test in all cases: NCI-60 one-dose screen, 48 h (100 = growth as untreated, 0 = no growth, -100 = all killed)
# Conditions in all cases: 10 µM unless noted
# SK-MEL-2 melanoma = system: SK-MEL-2 melanoma
# EKVX NSCLC = system: EKVX NSCLC
# SN12C renal = system: SN12C renal
# UO-31 renal = system: UO-31 renal
# TK-10 renal = system: TK-10 renal
# ACHN renal = system: ACHN renal
# A498 renal = system: A498 renal
# CCRF-CEM leukemia = system: CCRF-CEM leukemia
# MOLT-4 leukemia = system: MOLT-4 leukemia
# SR leukemia = system: SR leukemia
# RPMI-8226 leukemia = system: RPMI-8226 leukemia
# OVCAR-8 ovarian = system: OVCAR-8 ovarian
# OVCAR-5 ovarian = system: OVCAR-5 ovarian
# OVCAR-4 ovarian = system: OVCAR-4 ovarian
# SK-OV-3 ovarian = system: SK-OV-3 ovarian
# IGROV1 ovarian = system: IGROV1 ovarian
# OVCAR-3 ovarian = system: OVCAR-3 ovarian
# HS 578T breast = system: HS 578T breast
# NCI/ADR-RES ovarian = system: NCI/ADR-RES ovarian
# T-47D breast = system: T-47D breast
SMILES,growth (SK-MEL-2 melanoma),growth (EKVX NSCLC),growth (SN12C renal),growth (UO-31 renal),growth (TK-10 renal),growth (ACHN renal),growth (A498 renal),growth (CCRF-CEM leukemia),growth (MOLT-4 leukemia),growth (SR leukemia),growth (RPMI-8226 leukemia),growth (OVCAR-8 ovarian),growth (OVCAR-5 ovarian),growth (OVCAR-4 ovarian),growth (SK-OV-3 ovarian),growth (IGROV1 ovarian),growth (OVCAR-3 ovarian),growth (HS 578T breast),growth (NCI/ADR-RES ovarian),growth (T-47D breast)
CCOC(=O)/C(=C/c1c(-c2ccccc2)[nH]c2ccccc12)C(=O)c1ccc(Cl)cc1,61.8%,30.6%,56%,57.9%,82.2%,19.3%,73.7%,14.5%,1.71% (active),9.07% (active),-17.2% (active),59.8%,95.8%,46.8%,81.6%,98.5%,38.5%,63.4%,45.4%,24.9%
COC(=O)c1nc(-c2ccccc2)oc1S(=O)(=O)n1nc(-c2ccccc2)cc1N,85.9%,95.9%,73.3%,65.6%,114%,19.2%,108%,27.2%,17.6%,1.74% (active),57.1%,75.8%,93.5%,107%,106%,73.6%,68.3%,101%,99%,49.5%
[2H]c1nc(Nc2ncc3cc(C(=O)N(C)C)n(C4CCCC4)c3n2)c([2H])c([2H])c1N1C([2H])([2H])C([2H])([2H])NC([2H])([2H])C1([2H])[2H],83.9%,64.4%,67.9%,52.5%,37%,47.1%,76.8%,38.5%,5.14% (active),26.6%,31%,73.8%,40.3%,93.1%,57.1%,65.8%,97%,67.1%,106%,53.2%
O=C(Nc1ccc(S(=O)(=O)NC2CCCCCC2)cc1)C(c1ccccc1)S(=O)(=O)c1ccc(F)cc1 (stereo not given),-22.9% (active),5.65% (active),12.6%,-44.2% (active),6.92% (active),0.641% (active),-33.2% (active),4.59% (active),6.98% (active),-0.97% (active),-23.1% (active),8.45% (active),5.42% (active),4.28% (active),3.67% (active),9.4% (active),3.59% (active),-2.41% (active),15.1%,8.11% (active)
O=C(CCCC(=O)Nc1ccc(-n2nnc3cc(Cl)c(Cl)cc32)cc1)Nc1ccc(-n2nnc3cc(Cl)c(Cl)cc32)cc1,53.8%,64.4%,40.5%,79.8%,84%,66.2%,36.5%,77.6%,91.1%,51.2%,81.1%,25.5%,87.6%,-5.56% (active),31%,59.8%,56.1%,49.8%,84.5%,36.7%
O=C(C[n+]1cccc2cc(Cl)ccc21)c1ccc2c(c1)CCCC2,28.3%,44.7%,10.1%,91.4%,62%,86.2%,74%,16%,1.84% (active),19%,7.65% (active),25.6%,28.3%,16.2%,16.9%,33.7%,0.868% (active),37.5%,101%,2.41% (active)
CN1CC=C(c2cc(NC(=O)Nc3ccc(Oc4ccnc(NC(=O)C5CC5)c4)c(F)c3)cc(C(F)(F)F)c2)CC1,-42.8% (active),-19.9% (active),2.74% (active),-1.84% (active),-2.39% (active),-1.41% (active),-27.9% (active),1.49% (active),-4.01% (active),-18.3% (active),-28% (active),-2.13% (active),7.5% (active),3.24% (active),17.1%,2.9% (active),8.26% (active),-17.3% (active),44.7%,-0.194% (active)
C=CCn1c(SCC(=O)Nc2ccc(C(=O)/C=C/c3ccc(Cl)cc3)cc2)nnc1-c1cc(OC)c(OC)c(OC)c1,103%,92.3%,79.7%,66.5%,102%,106%,82.5%,84.6%,70.8%,72.9%,28.7%,91.6%,116%,87.9%,109%,99.5%,91.9%,87.8%,95.5%,78.9%
COc1ccc(/C=C/C(=O)Nc2ncnc3nc[nH]c23)cc1,96.2%,100%,96.2%,87.8%,103%,111%,108%,79.2%,68.9%,73.4%,99%,103%,118%,98.8%,113%,105%,104%,101%,96.6%,91.2%
COc1ccc(/C=C/C(=O)/C=C(/C=C/c2ccc(OC)c(OC)c2)OB(F)F)cc1OC,76.8%,38%,-5.34% (active),40%,36.9%,-15.8% (active),95.7%,-12% (active),1.45% (active),0.197% (active),-20.9% (active),5.06% (active),65.2%,44.8%,81.9%,49.6%,-8.63% (active),50.2%,30.1%,35.5%
COc1ccc(C(=S)c2cc(OC)c(OC)c(OC)c2)cc1OC(=O)CCl,41.9%,71.8%,34.6%,45.5%,65.2%,41.9%,16%,14.3%,15.3%,11%,26.9%,14.4%,66.9%,52.9%,25.3%,24.4%,8.17% (active),37.8%,7.4% (active),62.6%
COc1cc(C2=NN(C=O)C(c3cccc(Nc4ccnc5cc(C(F)(F)F)ccc45)c3)C2)cc(OC)c1OC (stereo not given),70.7%,61.5%,62.4%,37.6%,46.5%,65.5%,65.4%,37.5%,21.5%,32.3%,27%,61.9%,102%,59.1%,81.6%,67.3%,54.6%,87.5%,55.3%,43.6%
N#CC1(C#N)C2=C(CCCC2)NC(c2c(F)cccc2Cl)C1(C#N)C#N (stereo not given),37.6%,71.1%,72.1%,70%,99.8%,84%,51.3%,36.1%,43.5%,30.1%,43.4%,86.9%,87.7%,66.9%,79.7%,83.3%,20.3%,43.4%,76.6%,79.7%
Cc1cc(NC(=O)CNc2nc(Oc3ccc(F)cc3)nc(-c3ccc(F)cc3)n2)ccc1Cl,103%,98.6%,100%,97%,96.5%,112%,89.3%,95.3%,80.1%,85.2%,96.6%,102%,103%,105%,93.7%,106%,116%,85.8%,101%,91.3%
C=C(C)[C@@H]1CC[C@]2(C(=O)NCCCO)CC[C@]3(C)[C@H](CC[C@@H]4[C@@]5(C)CCCNC(C)(C)[C@@H]5CC[C@]43C)[C@@H]12,94.1%,77.5%,70.9%,56.1%,91.2%,89.5%,95.8%,60.4%,30.5%,-19.5% (active),29%,87.4%,88%,69.3%,85.5%,75.9%,79.2%,61.9%,82.7%,43.8%
